High-throughput results as filed in PubChem.
Most compounds without a hit are left out; they make up all but 5.3% or so of the library.
LASV entry inh – inhibitors of Lassa virus binding or cell entry; Lassa virus pseudotype entry inhibition, cell reporter; Potency, µM (series often up to 37.9 µM), inactives show top-dose activity change, negative = inhibition, hits mostly inhibitors; 300,000 compounds, 1.2% hits; AID 540256; calls by dose curve; tested in HEK293 cells; note: nearly all actives have a fitted effect of over 50% in size
HCV inh – blocks hepatitis C virus. Huh7.5.1 HCVcc-Cre infection, luciferase reporter, 44 h. Potency, µM (titrated, usually from 41.8 µM), without a hit: top-dose activity change, negative = inhibition, most hits filed as inhibitors. 340,000 compounds, 3.4% hits; active = well fitted inhibition curve with a large enough effect; inconclusive = small, poorly fitted or top-dose-only effect, or another doubt; inactive = no such curve, though single readings can be large or run the other way
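A cell-based infection assay in which seeded cells (1,000 per well) receive test compound after 4 h, are inoculated with HCVcc-Cre at approximately 0.5 moi, and are incubated 44 h before luminescence detection.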
FMDV inh – foot and mouth disease virus antiviral activity | FMDV antiviral cell-based qHTS | Potency, µM (top dose mostly 57.9 µM), inactives show top-dose activity change, negative = inhibition, usual class: inhibitors | 410,000 compounds, 1.2% hits; calls by dose curve; tested in HEK293T cells; note: read-out not given here; nearly all actives have a fitted effect of over 45% in size
Vaccinia mCherry – inhibitors of vaccinia virus infection (mCherry reporter signal); AID 720579; Potency, µM (top dose mostly 36.5 µM), for inactives: top-dose activity change, negative = inhibition, most hits filed as inhibitors; 310,000 compounds, 0.63% hits; Vaccinia virus mCherry reporter infection, fluorescence; calls by dose curve; tested in A549 cells; note: nearly all actives have a fitted effect of over 35% in size
VACV Venus inh – inhibitors of vaccinia virus (Venus reporter); Vaccinia virus Venus reporter expression, fluorescence; 330,000 compounds, 0.46% hits; Potency, µM (doses to about 36.5 µM), inactives show at the top dose activity change, negative = inhibition, actives largely listed as inhibitors; calls by dose curve; tested in A549 cells; note: nearly all actives have a fitted effect of over 30% in size
Marburg entry inh – inhibitors of Marburg virus binding or cell entry. Potency, µM (titrated, usually from 37.8 µM), for the others: top-dose activity change, negative = inhibition, hits mostly inhibitors. Marburg virus pseudotyped entry inhibition, cell reporter. AID 540276. 300,000 compounds, 1.8% hits; calls by dose curve; tested in HEK293 cells
* marks the source's active call; other numbers are inactive results; i = inactive; ? = inconclusive; . = no result given; [ ] = remark or other dose. % is set by controls: 0 for no effect and ±100 for the full control effect; potency is the fitted concentration of half-maximal effect.

SMILES	LASV entry inh	HCV inh	FMDV inh	Vaccinia mCherry	VACV Venus inh	Marburg entry inh
CCOC(=O)c1oc2ccc(Br)cc2c1COC(=O)C1=COCCO1	8%	25µM*	-1%	-10%	8%	-11%[46.1 µM]
NNC(=O)C1CC1c1ccc(Cl)cc1 (centres undefined)	2.6µM*	-14%	-17%	-19%	-9%	0%
CCN(c1cccc(C)c1)S(=O)(=O)c1ccc2c(c1)N(C(C)=O)CCS2	?	11µM*	-16%	1%	-2%	?
CN(Cc1cccs1)c1nc(-c2cccnc2)nc2ccccc12	-17%	?	32µM*	-15%	-19%	?
COc1ccc(C(=O)CSc2nn3c(=O)c(C(C)(C)C)nnc3s2)cc1	-22%	-10%	14µM*	.	-3%	-8%
Cc1c(Cl)cccc1-n1nnc(-c2nc(-c3ccc4c(c3)OCO4)no2)c1C	?	.	11%	-14%	-21%	.
CCN1CCN(c2cc(N3CCCC3)c([N+](=O)[O-])cc2F)CC1	11%	?	-23%	?	-20%	1%
COc1ccc(-c2csc(NC(=O)c3ccoc3C)n2)cc1	?	11µM*	-8%	i	-4%	-5%[46.1 µM]
CCNc1nc(SCCOc2ccc(C)cc2)nc(N(C)C)n1	-20%	11µM*	1%	.	.	?
C[C@@H]1CC[C@H]2C(=O)O[C@@H](COc3ccc(C(C)(C)C)cc3)CN2[C@@H]1c1ccc(Br)cc1	-5%[14.3 µM]	.	.	.	.	?
COc1ccc(C(=O)c2c(N)c(C(=O)Nc3cccc(OC)c3)c3ccccn23)cc1	7%[46.1 µM]	.	-12%	-5%	-1%	-2%[46.1 µM]
COc1cc(C(=O)Nc2ccc3c(c2)OCCO3)ccc1OC(C)C	6%	13µM*	-3%	.	-21%	0%
CCOc1nc(SCCOc2ccccc2)nc(N(C)C)n1	-13%	11µM*	-19%	-16%	-23%	?
CCOc1ccc(CN2CCCC(C(=O)c3ccccc3OC)C2)cc1 (centres undefined)	?	?	-4%	?	-17%	8.9µM*
O=[N+]([O-])c1ccc(/C=N/Nc2ncc(-c3ccccc3)cn2)cc1	1%	1%	4%	-2%	-6%	-18%[46.1 µM]
NNC(=O)[C@@H]1C[C@@H]1c1ccccc1	2%	3%	-20%	.	.	-2%
COc1ccc(NC(=O)c2ccc(-c3ccc(-c4noc(C)n4)cc3C)cc2)cc1N1CCN(C)CC1	?	?	-8%	-14%	?	2.5µM*
CCOC(=O)[C@]12Cc3ccccc3[C@H]1N(Cc1ccccc1)C(=O)c1cc(F)c(F)cc12	.	.	25µM*	-15%	-13%	.
COc1ccc(NC(=O)C2CCCN(S(=O)(=O)c3ccc4c(c3)CCCC(=O)N4)C2)c(OC)c1 (centres undefined)	-4%[46.1 µM]	.	?	-4%	-3%	.
CSc1ccccc1C(=O)C1CCCN(Cc2ccncc2)C1 (centres undefined)	.	?	-23%	.	.	.
Cc1cc(-c2ccccc2)nc(N/N=C/c2ccc([N+](=O)[O-])cc2)n1	?	10µM*	-14%	-18%	-25%	?
COC(=O)c1c(C)nc2ccccc2c1C(=O)O	0%	17%	-13%	-6%	4%	-13%
COC(=O)CNC(c1ccccc1)c1cc(C)ccc1NS(=O)(=O)c1ccc(C)cc1 (centres undefined)	?	6.3µM*	-13%	-22%	-14%	?
CC1CCCC=CC2CC(O)CC2C(O)/C=C\C(=O)O1 (centres undefined)	.	.	.	.	.	0.4µM*
COCCCN(C(=O)c1ccco1)c1nc(-c2ccc(OC)cc2)cs1	?	?	-23%	-21%	-18%	?
SMILES	LASV entry inh	HCV inh	FMDV inh	Vaccinia mCherry	VACV Venus inh	Marburg entry inh
CCOc1ccccc1CNc1ncnc2c1nc1n2CCCC1	?	.	-1%	i	-6%	.
COCCCN(C(=O)c1ccccc1F)c1nc(-c2ccc(OC)cc2)cs1	.	10µM*	-11%	.	.	.
O=C(CCC(=O)N1CCN(c2ccccc2F)CC1)N1CCN(c2ccccc2)CC1	.	-10%	-12%	.	.	.
Cc1ccc(-c2cc3c(N=O)c4ccccc4c-3n[nH]2)cc1	20%	14%	-12%	-7%	9%	13%[46.1 µM]
CCCCNc1c(-c2cccc(SC3CCCCC3)c2)nc2ccc(Cl)cn12	.	-4%	-17%	-7%	-8%	.
CCCc1cc(=O)oc2cc3oc(C)c(C)c3cc12	5%	22µM*	-6%	-7%	11%	5%
Cc1ccc(NC(=S)NNC(=O)C2CC2c2ccc(C)cc2)cc1 (centres undefined)	?	?	?	.	.	-13%
CC(C)Oc1ccc(C(=O)NCC2Cc3cc(Cl)cc(-c4ncccn4)c3O2)cc1 (centres undefined)	.	.	-2%	-14%	-10%	.
CC1(C)Cc2c(C#N)c(SCC(=O)c3ccccc3)nc(N3CCOCC3)c2CS1	18µM*	?	-12%	-32%	-18%	-29%
Cc1cc(C)nc(NC(=O)c2c(F)c(F)c(F)c(C(=O)Nc3cc(C)cc(C)n3)c2F)c1	.	-28%	25µM*	.	.	.
CCN(Cc1ccccc1)S(=O)(=O)c1ccc(C(=O)N(CCCN(C)C)c2nc3c(C)c(C)ccc3s2)cc1	2.8µM*	13µM*	-14%	11µM*	?	6.3µM*
COc1cc(=O)n2c(c1C(=O)N(C)Cc1nonc1C)CCN(Cc1cccc(Cl)c1)CC2	.	.	-10%	-9%	0%	.
O=C(CS(=O)(=O)c1cccc2nsnc12)Nc1ccccc1Cl	-8%[46.1 µM]	.	19%	3%	8%	.
O=c1c2ccccc2cnn1-c1ccc(Br)cc1	?	-5%	0%	.	-7%	?
CN1CCN(Cc2ccccc2Sc2ccccc2)CC1	?	?	-16%	-10%	-19%	?
O=S(=O)(c1cccc(Cl)c1)N1CCN(c2nc(-c3ccccc3)nc3ccccc23)CC1	.	.	.	-6%	-19%	.
O=C(C1CCCCC1)N(Cc1cccnc1)c1nc2c(F)cccc2s1	-13%[46.1 µM]	.	-7%	-10%	-11%	.
CCN(c1cccc(C)c1)S(=O)(=O)c1csc(C(N)=O)c1	10%	4%	-12%	-14%	-5%	-10%[46.1 µM]
CC(C)=CCc1c(O)cc2oc3c(CC=C(C)C)c(O)c(O)c(CC=C(C)C)c3c(=O)c2c1O	.	?	22µM*	?	?	.
COC(=O)c1ccc(NC(=S)NCCC2=CCCCC2)cc1	10%	-14%	.	-14%	-15%	5%
Cc1cc(C)cc(NS(=O)(=O)c2ccc(NC(=S)NC(=O)c3ccc(Br)o3)cc2)c1	-22%	?	0%	.	?	16µM*
Cc1cc(C(=O)Nc2cccc(-c3nc(CNC(=O)c4cc5ccccc5[nH]4)c(C)o3)c2)c(C)o1	.	.	17%	-1%	-7%	.
CC(C)Cc1nc(N2CCN(C(=O)c3ccccc3)CC2)c(C#N)c2c1CCC2	6.5µM*	11µM*	?	.	.	?
CCN1C(=O)[C@@H]2[C@H]3[C@H](O)[C@H](O)CC(=NO[C@H](C)c4cn([C@@H]5COC[C@@H]5O)nn4)[C@@H]3CC[C@H]2C1=O	.	.	.	.	.	-32%[14.2 µM]
